Test results: article PMC13494018
Values without a mark were called inactive. No rule for the calls is given here.

Biological target: VTCN1, Q7Z7D3
Sequence (Q7Z7D3 whole entry): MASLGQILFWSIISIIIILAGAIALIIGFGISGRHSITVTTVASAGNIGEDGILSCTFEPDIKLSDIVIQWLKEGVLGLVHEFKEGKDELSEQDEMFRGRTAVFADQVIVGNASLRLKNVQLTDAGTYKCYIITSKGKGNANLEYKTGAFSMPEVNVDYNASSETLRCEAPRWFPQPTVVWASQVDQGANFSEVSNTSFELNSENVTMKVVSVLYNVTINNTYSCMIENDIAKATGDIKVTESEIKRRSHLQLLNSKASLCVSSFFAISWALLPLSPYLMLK

B1: design_606_b60ff77f-1541-4e5f-8260-46d5e5f6b85e_2244_dldesign_0_cycle1_af2pred (protein)
chain: ENKEKVKKAKETLKKARKEAEKAVKKGVLTPEQIARIQEKLHKASELIAEAEQEKGEEGKEKAEKALELAKEVLKEVKEAE
- binding in a display sort: not found

B2: design_606_b60ff77f-1541-4e5f-8260-46d5e5f6b85e_2386_dldesign_0_cycle1_af2pred (protein)
chain: KEEEFEKLKQKAAQLILESYDALSKNIEEAKKYLKEALKAAEEAKKVDPEKGEEVLKKVEKTSKSILKSMELAKKA
- binding in a display sort: not found

B3: design_606_b60ff77f-1541-4e5f-8260-46d5e5f6b85e_2269_dldesign_0_cycle1_af2pred (protein)
chain: ITEDEVVEINNKGSKEGPLWKEAADYAIKALSYKIIAELVLSSENAEEDHKKALAKAEEYEAKYKEKLEKAEKAKKEK
- binding in a display sort: not found

B4: design_606_b60ff77f-1541-4e5f-8260-46d5e5f6b85e_2122_dldesign_0_cycle1_af2pred (protein)
chain: GMEEEKERALEEIRRAREEIKKVAEELKEVDPELAKKAEKVLERAERGLEEGEKNPIAAIGMAEIVRDQLENGKKLLAEKKA
- binding in a display sort: not found

B5: design_606_b60ff77f-1541-4e5f-8260-46d5e5f6b85e_1625_dldesign_0_cycle1_af2pred (protein)
chain: MAKEKAKKEAKKLTEEAAKKIREAALKEENPLEVAKEITEEVLKKIEEIGKKAGLSEEEIEKLKKEAKKKLAAAAHEAYQERAEEEFE
- binding in a display sort: not found

B6: design_606_b60ff77f-1541-4e5f-8260-46d5e5f6b85e_2039_dldesign_0_cycle1_af2pred (protein)
chain: SEEEEASKRNKELADKIREAVRNMREAYAAMQAALAAGDAAAAKAAADKALAQAKVLEELGLTSQAQSNAAKIKADLAAGLAALAA
- binding in a display sort: not found

B7: design_606_b60ff77f-1541-4e5f-8260-46d5e5f6b85e_2085_dldesign_0_cycle1_af2pred (protein)
chain: ERKQEAAELAERLLEKGEKGDEFTGSAYVTRAAHAIGEALGDEEVEKEIEEANKKDVKEGIKLAREKLEELRAA
- binding in a display sort: not found

B8: design_606_b60ff77f-1541-4e5f-8260-46d5e5f6b85e_1708_dldesign_0_cycle1_af2pred (protein)
chain: NEAEKKLKKVAEDAEKALSEAIKASKDDPEKQKELKEKLEQVKKLYEEGLKGTPEDMAKAAAEMRQLRSEADYVLSNAK
- binding in a display sort: not found

B9: design_606_b60ff77f-1541-4e5f-8260-46d5e5f6b85e_2053_dldesign_0_cycle1_af2pred (protein)
chain: SSSLIEENKKEAKEEFNKFAIENGEKRIKEAKELLKKDPEKGKEALKKVLEEAKKLKEKNPEAGEKVEKAAEKALKEA
- binding in a display sort: not found

B10: design_606_b60ff77f-1541-4e5f-8260-46d5e5f6b85e_2076_dldesign_0_cycle1_af2pred (protein)
chain: ATQAEASQAAAEASEARAELEQAAKKLKEEGKEELAKKAEEAAEEARKLLKQAQKADTDTAYKLAQEAKKKLEKELKKAKKA
- binding in a display sort: not found

B11: design_606_b60ff77f-1541-4e5f-8260-46d5e5f6b85e_1772_dldesign_0_cycle1_af2pred (protein)
chain: SKKEEVKERVKEVLERAKKVAERGKKAGVDINEASEMMALAYEAKAAAEAGHIEEAEKLMKKAEEKLKKLEKRAKELEA
- binding in a display sort: not found

B12: design_606_b60ff77f-1541-4e5f-8260-46d5e5f6b85e_2038_dldesign_0_cycle1_af2pred (protein)
chain: EAKEKAKLLKEAAKLAKEAAKAAADKEKAKKLATEAADLAIKAGDYKTNGYMESAILNAEAGNAEAAKAAAEKAAKRAEEKAKKL
- binding in a display sort: not found

B13: design_606_b60ff77f-1541-4e5f-8260-46d5e5f6b85e_2343_dldesign_0_cycle1_af2pred (protein)
chain: DAEEHAKEAEKAIKEAKAYIEEAIKTGDSEKAHEARQKLAEAEYEAKKVYELDPEKGAKLLKKVEEVKKLLKELQK
- binding in a display sort: not found

B14: design_606_b60ff77f-1541-4e5f-8260-46d5e5f6b85e_1627_dldesign_0_cycle1_af2pred (protein)
chain: EEEKKKKYEELLKKAREEMEKLGKEFKKAVEKGDSKAASEAFRKAVKVAREAGEEAKKLGPEGEELEKELSQLLLEIAD
- binding in a display sort: not found

B15: design_606_b60ff77f-1541-4e5f-8260-46d5e5f6b85e_1622_dldesign_0_cycle1_af2pred (protein)
chain: NDKELSKKVHEGYELVAEYEQDPSFIKKNKEKAKEIAKKAEEAAKAAEEGAKKYPELAKALEKIAKKAKEVAKEAKKVAK
- binding in a display sort: not found

B16: design_606_b60ff77f-1541-4e5f-8260-46d5e5f6b85e_1975_dldesign_0_cycle1_af2pred (protein)
chain: AEAESQKVLDTAAELEADLILLGYKKPEIKEQALEDAKKVRRNAREAAGLILKDPEKGKKLAEETEKEGKELIKKYEEEV
- binding in a display sort: not found

B17: design_606_b60ff77f-1541-4e5f-8260-46d5e5f6b85e_2092_dldesign_0_cycle1_af2pred (protein)
chain: MEEEKKKKAKELGEKLVEEVKKAAEEAKKTAETGTPEDAEKAKLDLSKKVHEALSELAEIGQKYDWEEAEKAKKEVIEIGKKAVA
- binding in a display sort: not found

B18: design_606_b60ff77f-1541-4e5f-8260-46d5e5f6b85e_1785_dldesign_0_cycle1_af2pred (protein)
chain: MTPEERRARGEEELARLAKKIEEARKKAEEDGKKGSQDLFSLAERLENLAESAPEIAEEARALGEEARKLAEKLYS
- binding in a display sort: not found

B19: design_606_b60ff77f-1541-4e5f-8260-46d5e5f6b85e_1676_dldesign_0_cycle1_af2pred (protein)
chain: DEAVKKAKELAKKLLEEAKKAAKKGDVETVKAIAKEAKAKAEEAEKNEGFKAAAELYSAYFRIEHMAESLA
- binding in a display sort: not found
